High-throughput results: PubChem BioAssay, several laboratories
Shown are actives, neighbours in structure and some others; about 2.9% of the full set was active somewhere.
SKN-1 block = C. elegans SKN-1 inhibition; C. elegans VP596 Pgst-4::GFP/RFP ratio, acrylamide-induced, 24 h; inhibition, % at 21.8 µM; hit rate 0.49% among 360,000; AID 624304;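 active = interference check ratio from 0.5 to 1.5 plus GFP to RFP signal ratio inhibition reaching or exceeding a fixed threshold, cut at about 30% in these data, passing the limit was not always enough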
EP2 mod = modulators of human EP2 prostaglandin E2 receptor; AID 940; induction, % at 25 µM; EP2-expressing cells, cAMP HTRF FRET, PGE2 co-stimulation; P43116; hit rate 0.83% among 260,000;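 active = compounds whose cAMP rise, as percent of the full-agonist control response, exceeds 60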;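 note: rat C6 glioma line stably carrying human EP2 under a CMV promoter; the protocol text gives 20 µM as final concentration; 100% = response of wells given 1 µM PGE2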
PGE2 EP2 inh = blocks the human prostaglandin E2 receptor EP2; P43116; C6 glioma cells expressing human EP2, cAMP TR-FRET; cells stimulated with saturating PGE2; inhibition, % at 25 µM; hit rate 0.52% among 260,000; AID 1422;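 active = percent inhibition above 40 after rounding to a whole number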;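 note: rat C6 glioma host cells with rolipram phosphodiesterase inhibitor present; the protocol text gives 20 µM as final concentration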
NR1D1 modulator = modulates human Rev-erb alpha binding to DNA. activity, % at 10 µM. Rev-erbα–FITC-DNA binding, fluorescence polarization, 90 min. hit rate 0.79% among 370,000. P20393;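 active = activity above about 14%, limit read from the data; passing the limit was not always enough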;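 note: 0% = DMSO wells with 35 nM protein and 100% = DMSO wells with 750 nM protein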
Target sequence (P20393 whole entry, looked up): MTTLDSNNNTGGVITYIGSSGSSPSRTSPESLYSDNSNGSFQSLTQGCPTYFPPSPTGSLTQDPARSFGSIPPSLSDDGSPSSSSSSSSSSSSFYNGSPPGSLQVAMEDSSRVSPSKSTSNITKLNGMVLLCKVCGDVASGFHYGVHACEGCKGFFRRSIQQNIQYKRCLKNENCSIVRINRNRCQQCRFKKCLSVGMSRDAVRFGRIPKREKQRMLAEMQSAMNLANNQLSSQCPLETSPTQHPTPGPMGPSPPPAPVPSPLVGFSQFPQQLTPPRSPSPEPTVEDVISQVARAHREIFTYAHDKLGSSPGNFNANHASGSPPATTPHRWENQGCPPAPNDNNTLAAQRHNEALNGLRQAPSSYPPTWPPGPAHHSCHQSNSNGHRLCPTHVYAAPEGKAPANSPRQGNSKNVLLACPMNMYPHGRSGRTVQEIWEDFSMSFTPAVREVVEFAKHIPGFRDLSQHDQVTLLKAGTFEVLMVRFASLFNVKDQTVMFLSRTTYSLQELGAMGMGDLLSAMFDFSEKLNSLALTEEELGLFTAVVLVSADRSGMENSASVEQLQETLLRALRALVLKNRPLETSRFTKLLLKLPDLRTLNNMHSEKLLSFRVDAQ
PG9 binder = PG9 antibody binding by small molecule; AID 624416; inhibition, % at 6.7 µM; hit rate 0.43% among 360,000; TR-FRET gp120-PG9 antibody binding; in the data active = inhibition above about 8.5%
RAM network inh = yeast RAM network inhibition | S. cerevisiae dse1pr::URA3 reporter, 5-FOA growth OD615, 2 d; analog-sensitive cbk1-as2 kinase mutant strain | inhibition, % at 50 µM | hit rate 1.8% among 190,000 | AID 868;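 active = inhibition above a set limit, 3 SD over mean compound inhibition, cut at about 8.4% in these data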;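 note: 0% = DMSO-only wells with no growth and 100% = 10 µM 1-NA-PP1 full growth; inhibition rescues growth on 5-FOA so higher OD means more RAM inhibition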
* marks the source's active call; other numbers are inactive results; . = not tested or not shown; ! = not active in a repeat.

SMILES	SKN-1 block	EP2 mod	PGE2 EP2 inh	NR1D1 modulator	PG9 binder	RAM network inh
Cc1cccc2cc(CN(Cc3ccc4c(c3)OCO4)Cc3nnnn3C3CCCCC3)c(=O)[nH]c12	.	68*	14	.	.	.
CCSc1nc(-c2ccc(OC)cc2)ccc1C#N	-8	35	11	3	0	8.7*
Cc1csc(-c2cc3cc(Br)cc(Br)c3oc2=O)n1	.	19	9	.	.	.
Brc1ccc(Oc2nnnn2-c2ccccc2)cc1	37*	33	13	2	1	3
CC1Oc2ccccc2N(CC(=O)c2ccccc2)C1=O (configuration not stated)	0	42	6	-2	.	1
C=CCNc1nc(-c2ccc(Cl)cc2)cs1	43*	-2	20	-1	-2	0
O=C(O)CCCCCn1c(SCC(=O)Nc2ccc(F)cc2)nc2ccsc2c1=O	0	57	4	-1	3	6
COc1ccccc1N(CC(O)Cn1c2ccccc2c2ccccc21)S(=O)(=O)c1ccccc1 (configuration not stated)	7	40	5	7	-3	7
COC(=O)CC(=O)CSc1nc(C)cc(C(F)(F)F)c1C#N	.	-23	16	.	.	.
COc1ccc(-c2cc(C(=O)Nc3c(C)n(C)n(-c4ccccc4)c3=O)c3ccccc3n2)c(OC)c1	36*	.	.	-3	0	.
Cc1ccccc1NC(=O)CSc1nnc(-c2ccoc2C)n1CC1CCCO1 (configuration not stated)	.	-9	5	.	.	.
CCOc1cc(-c2nc(-c3ccc(OC)cc3)no2)cc(OCC)c1OCC	-7	31	14	14	-1	9.6*
Cc1ccc(NCc2nnc(SCC(=O)N3CCCC3)n2C)cc1	.	-6	9	.	.	.
COc1ccc(NC(=S)NC(NC(=O)c2cccc(Cl)c2)C(Cl)(Cl)Cl)c([N+](=O)[O-])c1 (configuration not stated)	19	-36	9	1	1	2
Brc1ccc(-c2nnc(-c3ccco3)o2)cc1	81*	-11	.	-1	-1	-1
CN(N=Nc1ccc([N+](=O)[O-])cc1)c1ccccc1	-2	16	10	2	-2	-1
COc1ccc(C2CC(c3cccs3)=NN2C(=O)CSc2nc3ccccc3o2)cc1 (configuration not stated)	5	22	9	-1	0	8.5*
Cc1ccc(-c2nnc(-c3cccnc3)o2)cc1	1	.	.	3	-1	.
Cc1sc(NC(=O)CSc2nc3c(c(=O)n(C)c(=O)n3C)n2C)c(C#N)c1C	.	2	17	.	.	.
CCCCOC(=O)CSCC(=O)N1N=C(c2cccs2)CC1c1ccc(F)cc1 (configuration not stated)	3	37	50*	2	0	8
CSc1oc(-c2ccco2)nc1S(=O)(=O)c1ccc(Br)cc1	6	10	7	1	-2	8.4*
O=C1c2ccc(O)c(O)c2C(=O)c2c(O)ccc(O)c21	.	19	13	.	.	.
COc1ccc(Cl)cc1NC(=O)/C=C/C(=O)O	-17	8	3	-1	1	.
Oc1ccc(NC(=S)N=Nc2c(O)[nH]c3ccc(Br)cc23)cc1	4	-117	46*	4	-1	3
Oc1ccc(O)cc1	.	-34	110*!	1	.	.
SMILES	SKN-1 block	EP2 mod	PGE2 EP2 inh	NR1D1 modulator	PG9 binder	RAM network inh
CC(C)NC(=O)C1CCN(C(=O)NC2CCCCC2)CC1	.	-11	5	.	.	.
CCN(CC(O)Cn1c2ccccc2c2ccccc21)S(=O)(=O)c1ccc(F)cc1 (configuration not stated)	28	5	5	6	-2	11*
Cc1c2cc[n+](CCN3CCCCC3)cc2c(C)c2c1[nH]c1ccc(O)cc12	18	14	51*	.	.	.
CCCc1cc(=O)[nH]c(SCCOc2ccc(Cl)cc2)n1	16	64*	7	-1	-1	2
O=C(Cn1c(C(F)(F)F)nc2ccccc21)c1ccc(F)cc1	35*	-2	.	-4	0	3
COCCCNC(=O)c1c(NC(=O)c2ccc(C)cc2)sc2c1CCCC2	.	33	12	.	.	.
CCc1cc2ccc(OC)cc2nc1SCC(=O)Nc1c(C)cccc1C	.	64*	21	.	.	.
CCc1cc2ccc(OC)cc2nc1SCC(=O)Nc1ccccc1C	.	80*	14	.	.	.
CC(C)(C)C(=O)N1CCCC(c2ncncc2-c2ccncc2)C1 (configuration not stated)	.	-4	.	.	.	.
O=C(CNC(=O)c1cccc(Cl)c1)Nc1ccc(F)c(F)c1F	8	.	.	0	-1	.
CCCOc1cccc(C2C(C(=O)c3ccco3)=C(O)C(=O)N2Cc2cccnc2)c1 (configuration not stated)	.	12	12	.	.	.
COc1cc(OC)cc(-c2nnc(SCC(=O)N3CCCc4ccccc43)o2)c1	15	-42	16	-2	-1	2
CC1=C(C(=O)OC(C)C)C(c2ccccc2I)C2=C(CC(C)(C)CC2=O)N1 (configuration not stated)	.	41	15	.	.	.
CCn1c(SCC(=O)Nc2nc3ccccc3s2)nc2c(c1=O)SC(C)C2 (configuration not stated)	.	5	14	-1	-1	1
CC(C(=O)NC1CCCC1)N(Cc1ccc2c(c1)OCO2)C(=O)Cn1nnc(-c2ccc(F)cc2)n1 (configuration not stated)	.	-28	13	.	.	.
C=CCOc1ccc2c(CC)cc(=O)oc2c1C	72*	25	4	1	0	0
CCC(=O)N(Cc1ccco1)c1nc(-c2ccc(OC)cc2)cs1	13	-23	12	-1	0	10.0*
C#CCOc1cccc(C2NC(=O)NC(C)=C2C(=O)OC)c1 (configuration not stated)	.	10	13	.	.	.
Cc1ccc(C(=O)c2cc([N+](=O)[O-])ccc2N2CCCCC2)cc1C	9	43	2	3	1	10.0*
COc1ccc(CC(=O)NNC(=O)COc2ccc3ccccc3c2)cc1	-7	-77	103*	-5	-27	4
Nc1nc(-c2ccc3ccccc3c2)cc(-c2cc(-c3ccc4ccccc4c3)nc(N)n2)n1	.	6	51*	.	.	.
CCc1cc2ccc(C)cc2nc1SCC(=O)Nc1c(C)cccc1C	.	24	23	.	.	.
